From PubChem
Only some compounds are listed: those with a hit (about 3.2% of all), similar ones and a draw of the others.
rCAG RNA binder = binders of r(CAG) RNA repeats, primary screen, biochemical, fluorescence. r(CAG) RNA repeat, TO-PRO-1 dye displacement fluorescence. 370,000 tested, 1.3% active. AID 651821, 2012. inhibition, % at 3 µM;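 active = inhibition above the plate cutoff, the mean of all test compounds on that plate plus 3 SD, cut at about 35% in these data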;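 note: 0% = DMSO alone and 100% = 100 µM mitoxantrone as full dye displacement; higher means more dye released from RNA so lower well fluorescence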
bovine MsrA act = bovine MsrA enzyme activators, primary screen, biochemical, absorbance, HTS; Methionine sulfoxide reductase A (Bos taurus); 360,000 tested, 0.3% active; AID 602163, 2012; activation, % at 10.6 µM; purified bovine MsrA, absorbance read-out; in the data active = activation above about 7.5%;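 note: 0% = vehicle and 100% = reference activator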
PG9 Ab binder = binders of HIV-1 gp120 antibody PG9, primary screen, biochemical, TR-FRET. HIV-1 gp120 / PG9 antibody interaction. TR-FRET gp120-PG9 antibody binding. 360,000 tested, 0.43% active. inhibition, % at 6.7 µM; in the data active = inhibition above about 8.5%
HGIII-sPLA2 inh = human group III sPLA2 inhibitors, primary screen, biochemical, QFRET, BODIPY PC-A2 liposome substrate; Group 3 secretory phospholipase A2 (Homo sapiens), Q9NZ20; 370,000 tested, 0.56% active; QFRET BODIPY PC-A2 liposome hydrolysis, fluorescence; AID 743126, 2013; inhibition, % at 12.2 µM;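 active = inhibition above mean plus 3 SD of compounds lying within the high and low control bounds, cut at about 19% in these data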;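 note: 0% = median of test compound wells and 100% = no enzyme DMSO wells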
Target sequence (Q9NZ20 whole entry, looked up): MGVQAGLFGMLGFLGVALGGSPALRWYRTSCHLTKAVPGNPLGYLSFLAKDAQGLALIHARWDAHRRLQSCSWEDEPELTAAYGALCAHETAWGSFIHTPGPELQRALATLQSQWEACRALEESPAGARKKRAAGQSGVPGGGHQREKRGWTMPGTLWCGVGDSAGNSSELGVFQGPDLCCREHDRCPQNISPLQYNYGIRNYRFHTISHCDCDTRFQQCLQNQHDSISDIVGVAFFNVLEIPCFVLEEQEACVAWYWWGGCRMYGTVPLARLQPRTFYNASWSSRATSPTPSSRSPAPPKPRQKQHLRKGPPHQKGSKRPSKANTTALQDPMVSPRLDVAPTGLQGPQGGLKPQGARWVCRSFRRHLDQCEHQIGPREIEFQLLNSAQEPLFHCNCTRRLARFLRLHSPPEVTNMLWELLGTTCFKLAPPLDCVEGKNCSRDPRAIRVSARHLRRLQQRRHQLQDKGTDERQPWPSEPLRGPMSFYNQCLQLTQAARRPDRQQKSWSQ
MsrA inhibitor = bovine MsrA enzyme inhibitors, primary screen, biochemical, absorbance, HTS | 360,000 tested, 0.75% active | purified bovine MsrA, absorbance read-out | inhibition, % at 15.5 µM | Methionine sulfoxide reductase A (Bos taurus);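 note: 0% = vehicle wells with enzyme and 100% = reference inhibitor wells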
MsrA conf = bovine MsrA inhibitors, retest, confirmation, biochemical, absorbance, HTS | purified bovine MsrA, absorbance read-out | inhibition, % at 15.5 µM | 2,300 tested, 41% active | shares compounds with MsrA inhibitor;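 note: coupled to thioredoxin reductase with NADPH and selenocystamine and DMSO as substrate; 0% = vehicle only and 100% = full effect of reference inhibitor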
rCAG binder conf = small molecules binding CAG repeat RNA – biochemical, fluorescence, confirmation; shares compounds with rCAG RNA binder; r(CAG) RNA repeat, TO-PRO-1 dye displacement fluorescence; inhibition, % at 3 µM; 4,300 tested, 70% active;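 active = inhibition above a per-plate cutoff, the mean inhibition of sample wells plus 3 SD, cut at about 35% in these data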;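 note: loss of TO-PRO-1 fluorescence as compound displaces dye from 1x1 AA loop RNA; 0% = DMSO only wells and 100% = 100 µM mitoxantrone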
dCAG dye counter = displacement of TO-PRO-1 from CAG DNA duplex, counter-screen for rCAG RNA repeat binder project, biochemical, fluorescence, TO-PRO-1 dye, d(CAG) DNA oligo; shares compounds with rCAG RNA binder; d(CAG) DNA oligo TO-PRO-1 dye displacement; inhibition, % at 3 µM; 4,300 tested, 94% active; AID 652068, 2013;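 active = inhibition above its plate's cutoff, the mean test-well inhibition plus 3 SD, cut at about 4.8% in these data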;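 note: 0% = DNA dye mix with DMSO and 100% = 100 µM mitoxantrone; hits displace the dye from DNA and so lower well fluorescence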
* marks the source's active call; other numbers are inactive results. Cut-off read from the data, not from the text of the source, unless noted: active = inhibition above about 4.5%; inactive = the rest.

What do the screens show for `Cc1ccc(S(=O)(=O)N2[C@@H](c3ccc(Cl)c(Cl)c3)C(C(=O)O)=C[C@H]2C(C)(C)C)cc1`?
bovine MsrA act: -2.1

How did CNc1ccc(/C=C(\CCC(=O)O)c2nc3ccccc3s2)cc1[N+](=O)[O-] do in these assays?
rCAG RNA binder: 77.7*; bovine MsrA act: -6.2; PG9 Ab binder: -4.4; HGIII-sPLA2 inh: -22.9; MsrA inhibitor: 4.8*; MsrA conf: 5.4*; rCAG binder conf: 82.0*; dCAG dye counter: 38.8*

Results for Cc1ccc(-n2c(=S)sc3c(=O)n(-c4ccc(F)cc4)c(SCC(=O)O)nc32)cc1C ?
rCAG RNA binder: 35.5*; bovine MsrA act: -6.0; PG9 Ab binder: 1.9; HGIII-sPLA2 inh: -8.7; MsrA inhibitor: 5.3*; MsrA conf: 1.9; rCAG binder conf: 29.6; dCAG dye counter: 6.4*

What do the screens show for `CSc1ccc(CNc2ccc(C)c(C)c2)cc1`?
rCAG RNA binder: -4.2; bovine MsrA act: 1.9; PG9 Ab binder: -2.2; HGIII-sPLA2 inh: 8.6; MsrA inhibitor: -0.3

Results for C[C@H]1COc2cc(Br)ccc2S(=O)(=O)N1Cc1cn(Cc2ccco2)nn1 ?
rCAG RNA binder: 1.1; HGIII-sPLA2 inh: -0.2

Results for O=C(N/N=C/C(Cl)=C/c1ccc([N+](=O)[O-])cc1)C(=O)Nc1ccccc1C(=O)O ?
rCAG RNA binder: 52.0*; bovine MsrA act: -3.9; PG9 Ab binder: 0.2; HGIII-sPLA2 inh: -3.8; MsrA inhibitor: 7.5*; MsrA conf: 3.5; rCAG binder conf: 46.0*; dCAG dye counter: 18.6*

How did Cc1[nH]n(-c2ncc(-c3ccccc3)s2)c(=O)c1C(c1ccc(Cl)cc1)C(C#N)C#N (centres undefined) do in these assays?
rCAG RNA binder: 45.6*; bovine MsrA act: 0.8; PG9 Ab binder: -0.9; HGIII-sPLA2 inh: 8.9; MsrA inhibitor: 1.3; rCAG binder conf: 80.6*; dCAG dye counter: 48.5*

What do the screens show for `COc1ccccc1NC(=O)Cc1cccc2ccccc12`?
rCAG RNA binder: -1.6; bovine MsrA act: -3.2; PG9 Ab binder: -0.5; HGIII-sPLA2 inh: -8.7; MsrA inhibitor: -1.5

What do the screens show for `O=C(O)CSc1cc(NS(=O)(=O)c2ccc(Br)cc2)c2ccccc2c1O`?
rCAG RNA binder: 39.5*; bovine MsrA act: 9.3*; PG9 Ab binder: -2.4; HGIII-sPLA2 inh: -5.9; MsrA inhibitor: 4.9*; MsrA conf: -0.7; rCAG binder conf: 57.0*; dCAG dye counter: 22.6*

What do the screens show for `O=C(OCC#CCSc1nnc(-c2cccc3ccccc23)o1)c1csc2ccccc12`?
HGIII-sPLA2 inh: -5.1

Results for COc1ccc(-c2nn(-c3ccccc3)cc2/C=N/NC(=O)c2cccc(S(=O)(=O)Nc3ccccc3Cl)c2)cc1 ?
rCAG RNA binder: 58.6*; bovine MsrA act: -5.6; PG9 Ab binder: -2.8; HGIII-sPLA2 inh: -36.7; MsrA inhibitor: 4.5; rCAG binder conf: 55.2*; dCAG dye counter: 28.9*

Results for CO[C@H]1C=CO[C@@]2(C)Oc3c(C)c(O)c4c(O)c(c(C=NN5CCN(C)CC5)c(O)c4c3C2=O)NC(=O)C(C)=CC=C[C@H](C)[C@H](O)[C@@H](C)[C@@H](O)[C@@H](C)[C@H](OC(C)=O)[C@@H]1C ?
rCAG RNA binder: 77.5*; bovine MsrA act: -3.9; PG9 Ab binder: -10.5; HGIII-sPLA2 inh: -9.2; MsrA inhibitor: 5.4*; MsrA conf: 3.4; rCAG binder conf: 78.7*; dCAG dye counter: 48.9*

What do the screens show for `CCCOC(=O)Cn1cnc2scc(-c3ccc(C)cc3)c2c1=O`?
rCAG RNA binder: 0.1; bovine MsrA act: 0.9; PG9 Ab binder: -0.8; HGIII-sPLA2 inh: -3.4; MsrA inhibitor: 0.4

Results for N#Cc1ccc(OC[C@@H](O)CN2CCC(C(O)(c3ccccc3)c3ccccc3)CC2)cc1F ?
rCAG RNA binder: -1.3; HGIII-sPLA2 inh: -28.2

What do the screens show for `O=C(O)COc1ccccc1/C=N/Nc1ccc(S(=O)(=O)N2CCOCC2)cc1[N+](=O)[O-]`?
rCAG RNA binder: 52.2*; bovine MsrA act: -5.4; PG9 Ab binder: -2.1; HGIII-sPLA2 inh: -3.9; MsrA inhibitor: 4.9*; MsrA conf: 4.5; rCAG binder conf: 39.3*; dCAG dye counter: 9.3*

How did Cc1[nH]n(-c2ccccc2)c(=O)c1C=Nc1ccc(S(=O)(=O)Nc2nccs2)cc1 do in these assays?
rCAG RNA binder: 43.3*; bovine MsrA act: -2.6; PG9 Ab binder: -1.9; HGIII-sPLA2 inh: -1.5; MsrA inhibitor: 5.7*; MsrA conf: 3.2; rCAG binder conf: 41.4*; dCAG dye counter: 12.9*

Results for COc1cc(/C=C2\SC(=S)N(C(C(=O)O)c3ccccc3)C2=O)ccc1O (centres undefined) ?
rCAG RNA binder: 43.3*; bovine MsrA act: -2.6; PG9 Ab binder: -2.4; HGIII-sPLA2 inh: -12.1; MsrA inhibitor: 1.5; rCAG binder conf: 33.0; dCAG dye counter: 8.5*

What do the screens show for `CN1c2ccccc2C(O)=C(C(=O)Nc2ccccc2)S1(=O)=O`?
rCAG RNA binder: 7.1; bovine MsrA act: -3.4; PG9 Ab binder: -1.5; HGIII-sPLA2 inh: -11.2; MsrA inhibitor: 1.6

What do the screens show for `COc1ccc([C@H]2OC(=O)C[C@H]2C(=O)N2CCN(c3ccccc3Cl)CC2)cc1OC`?
rCAG RNA binder: -0.2; HGIII-sPLA2 inh: -3.5

Results for CN=CC1=C(O)c2ccccc2C1=O ?
rCAG RNA binder: -1.1; bovine MsrA act: -2.7; PG9 Ab binder: -0.9; HGIII-sPLA2 inh: 6.3; MsrA inhibitor: 3.5

What do the screens show for `Cc1ccc(NC(=S)C2=C(O)c3ccccc3N(C)S2(=O)=O)cc1`?
rCAG RNA binder: 58.6*; bovine MsrA act: -12.8; PG9 Ab binder: -1.9; HGIII-sPLA2 inh: -19.7; MsrA inhibitor: 4.8*; MsrA conf: 4.4; rCAG binder conf: 34.9*; dCAG dye counter: 8.7*

Results for O=S(=O)(O)c1ccc(N2N=C(c3ccccc3)CC2c2ccccc2)cc1 (centres undefined) ?
rCAG RNA binder: 78.5*; bovine MsrA act: -4.5; PG9 Ab binder: -1.1; HGIII-sPLA2 inh: -74.4; MsrA inhibitor: 5.8*; MsrA conf: 3.1; rCAG binder conf: 56.2*; dCAG dye counter: 19.5*

What do the screens show for `CN(C)c1ccc(-c2cc(NC=O)c3ncc(-c4ccc(F)c(Cl)c4)n3c2)cc1`?
rCAG RNA binder: 20.7; bovine MsrA act: -3.7; PG9 Ab binder: 1.2; HGIII-sPLA2 inh: 14.2; MsrA inhibitor: 1.6
